# According to PubChem BioAssay (NCI):
# Several values for one entry are separate records, joined by “and”; a condition that tells them apart may be missing. Identical values can stand only once. This is part of a sample that, as a whole, favours compounds with a hit. Of some 83,000 tested, about 20% had one in any assay.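 Activity criterion: percent growth below 10, measured after cells in 96-well plates were exposed to a single compound concentration for 48 hours.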 Unmarked numbers belong to inactive results. Activity calls are given as the source filed them.
# Columns and labels:
# Assay in all cases: NCI-60 one-dose screen, 48 h (100 = growth as untreated, 0 = no growth, -100 = all killed)
# [1] = system: HCT-15 colon; details: 10 µM unless noted
# [2] = system: HT29 colon; details: 10 µM unless noted
# [3] = system: SNB-75 CNS; details: 10 µM unless noted
# [4] = system: SNB-19 CNS; details: 10 µM unless noted
# [5] = system: U251 CNS; details: 10 µM unless noted
# [6] = system: PC-3 prostate; details: 10 µM unless noted
# [7] = system: SK-MEL-5 melanoma; details: 10 µM unless noted
# [8] = system: UACC-62 melanoma
# [9] = system: LOX IMVI melanoma; details: 10 µM unless noted
# [10] = system: SK-MEL-28 melanoma; details: 10 µM unless noted
# [11] = system: SK-MEL-2 melanoma; details: 10 µM unless noted
# [12] = system: EKVX NSCLC; details: 10 µM unless noted
# [13] = system: SN12C renal; details: 10 µM unless noted
# [14] = system: UO-31 renal; details: 10 µM unless noted
# [15] = system: TK-10 renal
# [16] = system: ACHN renal; details: 10 µM unless noted
# [17] = system: CAKI-1 renal; details: 10 µM unless noted
# [18] = system: A498 renal; details: 10 µM unless noted
# [19] = system: CCRF-CEM leukemia; details: 10 µM unless noted
# [20] = system: MOLT-4 leukemia; details: 10 µM unless noted
compound,measurement,setting,value
O=C1OCC2=C1C(c1ccccc1)c1cc3c(cc1N2CCO)CCC3 (stereo not given),growth,[1],14.1%
same,growth,[2],6.75% (active)
same,growth,[3],64.4%
same,growth,[4],-12.2% (active)
same,growth,[5],12%
same,growth,[6],15.7%
same,growth,[7],-29.2% (active)
same,growth,[8]; 10 µM unless noted,31.7%
same,growth,[9],28.5%
same,growth,[10],42.7%
same,growth,[11],17.1%
same,growth,[12],22.7%
same,growth,[13],23.2%
same,growth,[14],38.1%
same,growth,[15]; 10 µM unless noted,54.5%
same,growth,[16],29.7%
same,growth,[17],26.7%
same,growth,[18],-21.5% (active)
COc1cnc2c(c1)C(=O)c1c-2n(CCCNC(C)C)c(=O)c2cc(Cl)ccc12,growth,[1],-47.2% (active)
same,growth,[2],-90.6% (active)
same,growth,[3],10.4%
same,growth,[4],-23.2% (active)
same,growth,[5],-86.6% (active)
same,growth,[6],-51.7% (active)
same,growth,[7],-81.3% (active)
same,growth,[8]; 10 µM unless noted,-62.8% (active)
same,growth,[9],-88.1% (active)
same,growth,[10],-89.7% (active)
same,growth,[11],70.2%
same,growth,[12],-32.7% (active)
same,growth,[13],17.3%
same,growth,[14],-81.7% (active)
same,growth,[15]; 10 µM unless noted,-89.1% (active)
same,growth,[16],-100% (active)
same,growth,[17],28.8%
same,growth,[18],-2.79% (active)
same,growth,[19],-41.1% (active)
same,growth,[20],-47% (active)
CCOC(=O)C1=C(C)NC(=S)NC1c1ccccc1 (stereo not given),growth,[1],104%
same,growth,[2],110%
same,growth,[3],82.6%
same,growth,[4],104%
same,growth,[5],105%
same,growth,[6],115%
same,growth,[7],103%
same,growth,[8]; 10 µM unless noted,95.6%
same,growth,[9],101%
same,growth,[10],112%
same,growth,[11],113%
same,growth,[12],97.6%
same,growth,[13],103%
same,growth,[14],76.4%
same,growth,[15]; 10 µM unless noted,104%
same,growth,[16],99.6%
same,growth,[17],87.5%
same,growth,[18],86.3%
same,growth,[19],109%
CCOC(=O)c1cnc(SCC)nc1SC#N,growth,[1],63.3%
same,growth,[2],81.5%
same,growth,[3],93.1%
same,growth,[4],110%
same,growth,[5],89.2%
same,growth,[6],91.7%
same,growth,[7],126%
same,growth,[8]; 10 µM unless noted,94.3%
same,growth,[9],83%
same,growth,[10],108%
same,growth,[11],96.1%
same,growth,[12],99.8%
same,growth,[13],95.7%
same,growth,[14],95.2%
same,growth,[15]; 10 µM unless noted,84.3%
same,growth,[16],71.3%
same,growth,[17],-65.3% (active)
same,growth,[18],106%
C=CCOC(=O)C1=C(C)NC2=C(C(=O)CC(C)(C)C2)C1c1ccc(OC)cc1 (stereo not given),growth,[1],105%
same,growth,[2],102%
same,growth,[3],81.2%
same,growth,[4],92.2%
same,growth,[5],103%
same,growth,[6],88.3%
same,growth,[7],108%
same,growth,[8]; 10 µM unless noted,81.1%
same,growth,[9],102%
same,growth,[10],104%
same,growth,[11],95%
same,growth,[12],101%
same,growth,[13],106%
same,growth,[14],85.2%
same,growth,[15]; 10 µM unless noted,114%
same,growth,[16],98.6%
same,growth,[17],80.8%
same,growth,[18],85.5%
same,growth,[19],97.4%
same,growth,[20],89.7%
Cc1cc(O)c2cc3c(O)c(O)ccc3cc2c1,growth,[1],113%
same,growth,[2],125%
same,growth,[3],127%
same,growth,[4],108%
same,growth,[5],108%
same,growth,[6],97.1%
same,growth,[7],94.8%
same,growth,[8]; 10 µM,114%
same,growth,[8]; 100 µM,-27.7% (active) and -63.9% (active)
same,growth,[9],112%
same,growth,[11],124%
same,growth,[12],106%
same,growth,[13],112%
same,growth,[14],102%
same,growth,[15]; 10 µM,115%
same,growth,[15]; 100 µM,-14.3% (active) and -64.8% (active)
same,growth,[16],106%
same,growth,[17],105%
same,growth,[18],103%
same,growth,[19],118%
same,growth,[20],105%
CNC(=O)c1c(NC(=O)c2ccc(C(C)C)cc2)sc2c1CCC(=O)C2,growth,[1],-40.7% (active)
same,growth,[2],3.51% (active)
same,growth,[3],-11.9% (active)
same,growth,[4],8.7% (active)
same,growth,[5],-20.2% (active)
same,growth,[6],-40% (active)
same,growth,[7],-71.4% (active)
same,growth,[8]; 10 µM unless noted,-54.7% (active)
same,growth,[9],1.13% (active)
same,growth,[10],-32.1% (active)
same,growth,[11],-6.19% (active)
same,growth,[12],-4.35% (active)
same,growth,[13],-10.8% (active)
same,growth,[14],-99.6% (active)
same,growth,[15]; 10 µM unless noted,28.7%
same,growth,[16],-90.2% (active)
same,growth,[17],-9.28% (active)
same,growth,[18],-19.7% (active)
same,growth,[19],1.96% (active)
CCOC(=O)Nc1ccc2nc(N3CCCCCC3)sc2c1,growth,[1],24.7%
same,growth,[2],6.49% (active)
same,growth,[3],-8.82% (active)
same,growth,[4],33.6%
same,growth,[5],22.8%
same,growth,[6],25%
same,growth,[7],11.5%
same,growth,[8]; 10 µM unless noted,26%
same,growth,[9],44.4%
same,growth,[10],42.6%
same,growth,[11],36.8%
same,growth,[12],59.9%
same,growth,[13],44.2%
same,growth,[14],39.2%
same,growth,[15]; 10 µM unless noted,51.1%
same,growth,[16],61.9%
same,growth,[17],27.2%
same,growth,[18],54.7%
same,growth,[19],16.7%
COc1cc(NC(=O)CSc2nc3ccc(Cl)cc3c(=O)n2Cc2ccccc2)cc(OC)c1OC,growth,[1],88.3%
same,growth,[2],56.5%
same,growth,[3],53.4%
same,growth,[4],88.3%
same,growth,[5],55.5%
same,growth,[6],71.1%
same,growth,[7],45.5%
same,growth,[8]; 10 µM unless noted,43.2%
same,growth,[9],74.5%
same,growth,[10],78.2%
same,growth,[11],77.6%
same,growth,[12],83.2%
same,growth,[13],88.5%
same,growth,[14],62.4%
same,growth,[15]; 10 µM unless noted,72.9%
same,growth,[16],57.6%
same,growth,[17],76.9%
same,growth,[18],11.7%
same,growth,[19],93.8%
CC(=O)Cc1ccccn1,growth,[1],98.6%
same,growth,[2],95.9%
same,growth,[3],104%
same,growth,[4],114%
same,growth,[5],93.5%
same,growth,[6],94.8%
same,growth,[7],105%
same,growth,[8]; 10 µM unless noted,108%
same,growth,[9],103%
same,growth,[10],106%
same,growth,[11],102%
same,growth,[12],97.7%
same,growth,[13],111%
same,growth,[14],88.5%
same,growth,[15]; 10 µM unless noted,109%
same,growth,[16],99.5%
same,growth,[17],88%
same,growth,[18],107%
same,growth,[19],99.5%
same,growth,[20],102%
COc1cc(NC(=O)CSc2nc3ccc(Cl)cc3c(=O)n2-c2ccccc2)cc(OC)c1OC,growth,[1],99.6%
same,growth,[2],110%
same,growth,[3],71.6%
same,growth,[4],99.9%
same,growth,[5],92.5%
same,growth,[6],80.6%
same,growth,[7],83.8%
same,growth,[8]; 10 µM unless noted,75%
same,growth,[9],90.8%
same,growth,[10],97.2%
same,growth,[11],99.8%
same,growth,[12],76.4%
same,growth,[13],94.3%
same,growth,[14],51%
same,growth,[15]; 10 µM unless noted,120%
same,growth,[16],92.1%
same,growth,[17],83.3%
same,growth,[18],46.6%
same,growth,[19],70.5%
CCN(CC)c1ccc(/C=C2/NC(=O)NC2=O)cc1,growth,[1],36.6%
same,growth,[2],16.5%
same,growth,[3],59.1%
same,growth,[4],61.1%
same,growth,[5],44.7%
same,growth,[6],65.8%
same,growth,[7],-7.83% (active)
same,growth,[8]; 10 µM unless noted,11.7%
same,growth,[9],46.4%
same,growth,[10],66.6%
same,growth,[11],8.13% (active)
same,growth,[12],1.53% (active)
same,growth,[13],55.9%
same,growth,[14],53.5%
same,growth,[15]; 10 µM unless noted,49.5%
same,growth,[16],71.4%
same,growth,[17],39%
same,growth,[18],23.8%
O=C(Nc1ccc(Br)cc1)Nc1cccc(Br)c1,growth,[1],15.4%
same,growth,[2],28.2%
same,growth,[3],85%
same,growth,[4],29.2%
same,growth,[5],28.4%
same,growth,[6],4.68% (active)
same,growth,[7],65.3%
same,growth,[8]; 10 µM unless noted,5.82% (active)
same,growth,[9],33%
same,growth,[10],43.7%
same,growth,[11],26%
same,growth,[12],41%
same,growth,[13],32.5%
same,growth,[14],34.9%
same,growth,[15]; 10 µM unless noted,29.2%
same,growth,[16],14.9%
same,growth,[17],50.3%
same,growth,[18],21.4%
same,growth,[19],15.6%
same,growth,[20],1.92% (active)
CN1C2CCC1/C(=C\c1ccc(Cl)cc1)C(=O)/C2=C/c1ccc(Cl)cc1,growth,[1],54.2%
same,growth,[2],47.1%
same,growth,[3],71.6%
same,growth,[4],64.1%
same,growth,[5],13.6%
same,growth,[6],51.8%
same,growth,[7],66.9%
same,growth,[8]; 10 µM unless noted,47.4%
same,growth,[9],35.1%
same,growth,[10],91.6%
same,growth,[11],56.7%
same,growth,[12],84.4%
same,growth,[13],63.2%
same,growth,[14],58.4%
same,growth,[15]; 10 µM unless noted,79%
same,growth,[16],75.7%
same,growth,[17],68%
same,growth,[18],78.5%
same,growth,[19],24.4%
same,growth,[20],16.4%
CC1CCCN(CCCCOc2ccc(-c3ccc(C#N)cc3)cc2)C1 (stereo not given),growth,[1],56.4%
same,growth,[2],14.6%
same,growth,[3],90.3%
same,growth,[4],95.3%
same,growth,[5],71.7%
same,growth,[6],75.4%
same,growth,[7],46.2%
same,growth,[8]; 10 µM unless noted,89.8%
same,growth,[9],83.9%
same,growth,[10],100%
same,growth,[11],88.6%
same,growth,[12],88.9%
same,growth,[13],89.3%
same,growth,[14],74.5%
same,growth,[15]; 10 µM unless noted,80.6%
same,growth,[16],111%
same,growth,[17],98.7%
same,growth,[18],82.4%
same,growth,[19],59.4%
same,growth,[20],83.4%
CC(C)(C)[Si](C)(C)OC1[C@@H](CNC(N)=O)O[C@@H](n2cnc3c(NC(=O)Nc4ccccc4)ncnc32)[C@H]1O[Si](C)(C)C(C)(C)C (stereo not given in full),growth,[1],48.3%
same,growth,[2],-7.1% (active)
same,growth,[3],73.9%
same,growth,[4],88.4%
same,growth,[5],62.2%
same,growth,[6],17%
same,growth,[7],76.9%
same,growth,[8]; 10 µM unless noted,83.3%
same,growth,[9],32.3%
same,growth,[10],92.7%
same,growth,[11],80.9%
same,growth,[12],59.7%
same,growth,[13],-33.7% (active)
same,growth,[14],40.9%
same,growth,[15]; 10 µM unless noted,84.5%
same,growth,[16],40.2%
same,growth,[17],92.2%
same,growth,[18],81%
same,growth,[19],47.9%
same,growth,[20],23.5%
